This passage reports Potency, activation and activity change, negative = inhibition results from PubChem BioAssay (NCATS).

The structures appear in SMILES notation. Inconclusive results are not listed. A number with no mark means an inactive call. The source made the active and inactive calls. Calls follow the shape of the dose curve; as a rule, active = well fitted curve in the direction sought with a large enough effect; inconclusive = small, poorly fitted or top-dose-only effect, or another doubt; inactive = no such curve, though single readings can be large; an effect the other way counts as inactive or inconclusive.

The target in experiment [1] is Rap guanine nucleotide exchange factor 3 (Homo sapiens) (UniProt O95398). As to the kind of experiment: Confirmatory qHTS for agonist of cAMP-regulated guanine nucleotide exchange factor 3 (EPAC1) (AID 1645881;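 also: EPAC1 catalysed release of BODIPY-GDP from Rap1B seen as fluorescence loss; 100% = effect of cAMP agonist control; nearly all actives have a fitted effect of over 75% in size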). (qHTS replaces the single test concentration by a dilution series.)
Chain of Rap guanine nucleotide exchange factor 3 (Homo sapiens) (O95398 whole entry, looked up): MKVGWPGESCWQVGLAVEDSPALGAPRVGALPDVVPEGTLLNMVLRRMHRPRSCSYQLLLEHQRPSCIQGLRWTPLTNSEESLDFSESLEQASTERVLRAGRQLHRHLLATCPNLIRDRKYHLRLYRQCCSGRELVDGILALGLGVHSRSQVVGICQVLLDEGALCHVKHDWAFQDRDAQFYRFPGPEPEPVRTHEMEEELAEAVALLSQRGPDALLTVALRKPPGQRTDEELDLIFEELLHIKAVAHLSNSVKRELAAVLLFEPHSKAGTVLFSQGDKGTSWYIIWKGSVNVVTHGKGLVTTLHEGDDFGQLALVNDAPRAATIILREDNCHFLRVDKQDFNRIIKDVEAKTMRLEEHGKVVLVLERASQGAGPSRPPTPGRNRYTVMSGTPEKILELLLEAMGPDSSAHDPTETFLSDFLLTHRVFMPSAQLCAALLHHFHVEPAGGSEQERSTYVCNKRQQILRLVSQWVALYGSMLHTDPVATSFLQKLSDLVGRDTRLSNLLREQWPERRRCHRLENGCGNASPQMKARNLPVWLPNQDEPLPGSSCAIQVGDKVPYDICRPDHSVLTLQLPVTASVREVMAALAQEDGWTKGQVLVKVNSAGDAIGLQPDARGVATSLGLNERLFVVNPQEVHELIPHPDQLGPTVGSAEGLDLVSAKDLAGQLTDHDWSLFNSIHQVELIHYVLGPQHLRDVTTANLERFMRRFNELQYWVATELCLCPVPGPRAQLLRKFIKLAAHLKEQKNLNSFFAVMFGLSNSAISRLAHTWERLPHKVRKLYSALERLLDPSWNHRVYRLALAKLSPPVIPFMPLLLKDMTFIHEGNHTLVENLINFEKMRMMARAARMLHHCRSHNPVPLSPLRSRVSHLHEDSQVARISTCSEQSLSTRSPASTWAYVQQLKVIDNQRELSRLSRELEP
For experiment [2], the target named is Rap guanine nucleotide exchange factor 4 (Homo sapiens) (UniProt Q8WZA2). The experiment is described as follows: Confirmatory qHTS for agonist of cAMP-regulated guanine nucleotide exchange factor 4 (EPAC2) (AID 1645884).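 Also: nucleotide exchange releases bodipy-GDP from Rap1 and this lowers its fluorescence; % is scaled to controls: 0 for no effect and ±100 for the full control effect; nearly all actives have a fitted effect of over 65% in size.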
Chain of Rap guanine nucleotide exchange factor 4 (Homo sapiens) (Q8WZA2 whole entry, looked up): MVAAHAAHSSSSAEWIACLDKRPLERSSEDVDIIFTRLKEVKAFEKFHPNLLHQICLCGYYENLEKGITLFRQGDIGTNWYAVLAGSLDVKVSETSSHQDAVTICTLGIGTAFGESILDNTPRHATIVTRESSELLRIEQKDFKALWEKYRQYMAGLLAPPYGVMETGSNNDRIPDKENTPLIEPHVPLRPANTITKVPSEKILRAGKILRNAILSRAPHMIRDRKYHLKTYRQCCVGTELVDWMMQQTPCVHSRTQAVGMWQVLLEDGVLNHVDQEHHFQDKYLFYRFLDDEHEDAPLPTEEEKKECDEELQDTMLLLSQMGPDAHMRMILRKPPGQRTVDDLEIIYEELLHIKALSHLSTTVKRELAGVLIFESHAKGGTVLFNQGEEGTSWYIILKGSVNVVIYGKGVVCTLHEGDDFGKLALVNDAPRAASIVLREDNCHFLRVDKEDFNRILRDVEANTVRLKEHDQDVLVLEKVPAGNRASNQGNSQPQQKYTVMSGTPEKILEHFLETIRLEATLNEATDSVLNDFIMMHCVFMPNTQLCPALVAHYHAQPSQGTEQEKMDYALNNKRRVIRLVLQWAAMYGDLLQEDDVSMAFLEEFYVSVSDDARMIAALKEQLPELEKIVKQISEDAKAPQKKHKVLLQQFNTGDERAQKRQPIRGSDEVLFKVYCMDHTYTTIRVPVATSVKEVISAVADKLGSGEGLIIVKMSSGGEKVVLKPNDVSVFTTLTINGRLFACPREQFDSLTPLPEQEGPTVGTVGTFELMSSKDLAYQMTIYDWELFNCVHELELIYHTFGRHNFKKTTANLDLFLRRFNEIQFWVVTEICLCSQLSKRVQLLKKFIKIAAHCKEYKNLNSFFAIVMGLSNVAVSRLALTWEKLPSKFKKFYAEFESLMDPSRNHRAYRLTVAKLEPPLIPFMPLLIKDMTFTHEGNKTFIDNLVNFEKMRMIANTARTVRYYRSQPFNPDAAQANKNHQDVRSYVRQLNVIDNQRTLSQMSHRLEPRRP
For experiment [3] the target is unchanged. As to the kind of experiment: Confirmatory qHTS for antagonist of cAMP-regulated guanine nucleotide exchange factor 4 (EPAC2) (AID 1645885). Also: nearly all actives have a fitted effect of over 25% in size. Also: potency is read from the fitted curve at half-maximal effect. As to activity change, negative = inhibition: % is scaled to controls: 0 for no effect and ±100 for the full control effect.
Experiment [4] concerns the target Rap guanine nucleotide exchange factor 3 (Homo sapiens) (UniProt O95398). As to the kind of experiment: Counterscreen qHTS for antagonist of cAMP-regulated guanine nucleotide exchange factor 3 (EPAC1) (AID 1645888).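 Also: fluorescence loss as bound BODIPY-GDP is released from Rap1B; % of control where 0% means no effect.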 The method in brief: (§1)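 Measured: fluorescence of BODIPY-GDP bound to Rap1B, which falls as exchange proceeds. Conditions include 50 uM competing GDP, 5 and 30 min reads, and a later cAMP challenge for antagonist detection.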
(In general: Counterscreens check selectivity or assay interference.)

The target is the same in experiment [5]. As to the kind of experiment: Counterscreen qHTS for agonist of cAMP-regulated guanine nucleotide exchange factor 3 (EPAC1) (AID 1645889). Also: % of control where 0% means no effect; nearly all actives have a fitted effect of over 40% in size. The gist of the method:
as §1

On to `CCc1nc(Oc2cccc(F)c2)c2oc3ccccc3c2n1`, for which the Potency entry in experiment [1], in experiment [2], in experiment [3] and in experiment [4] was “inactive” throughout.
Turning to `Nc1ccccc1C(=O)NNc1c2ccccc2nc2ccccc12`, the Potency entry in experiment [1], in experiment [2], in experiment [3] and in experiment [4] was “inactive” in each case.
As to `O=C(NCCc1ccccc1)c1ccc(Cn2c(SCc3cccc(F)c3)nc3cccnc32)cc1`, the Potency result in experiment [1], in experiment [2], in experiment [3] and in experiment [4] was “inactive” in each case.
`O=C(/C=C/c1ccc(-c2ccccc2[N+](=O)[O-])o1)c1ccco1`: the Potency result in experiment [1] and in experiment [3] was “inactive” each time. Also, the activation in experiment [2] was 7.95% [at 17.1 µM, percent relative to cAMP agonist control]. The activity change, negative = inhibition in experiment [4] was 9.73% [at 30.8 µM].
With `Cc1cccc(NC(=O)CN2C(=O)N/C(=C\c3ccccc3OCc3ccc(C(=O)O)cc3)C2=O)c1`, the Potency result in experiment [1], in experiment [2], in experiment [3] and in experiment [4] was “inactive” in each case.
With `CC(C)(C)C1CCc2c(sc3nc(SCC(=O)O)nc(N)c23)C1` (stereo not drawn), the Potency entry in experiment [1] and in experiment [3] was “inactive” each time. Moreover, the activation in experiment [2] was 8.5% [at 17.1 µM, percent relative to cAMP agonist control]. Also, the activity change, negative = inhibition in experiment [4] was -1.53% [at 30.8 µM].
Regarding `CC(C)(C)Cc1c(-c2ccccc2)nc2ccc(Cl)cn12`, the Potency result in experiment [1] and in experiment [3] was “inactive” each time. Also, the activation in experiment [2] was 9.48% [at 17.1 µM, percent relative to cAMP agonist control]. Besides, in experiment [4], the activity change, negative = inhibition is -2.23% [at 30.8 µM].
`COc1ccc(/C=C/C(=O)Oc2ccc(C)c(C)c2)cc1OC`: the Potency entry in experiment [1], in experiment [2], in experiment [3] and in experiment [4] was “inactive” throughout.
Consider `O=C(O)c1ccccc1NS(=O)(=O)c1ccc(NN=Cc2ccccc2F)c([N+](=O)[O-])c1`, for which the Potency entry in experiment [1] and in experiment [3] was “inactive” throughout. Besides, the activation in experiment [2] was 4.76% [at 17.1 µM, percent relative to cAMP agonist control]; in experiment [5], 23.2% [at 30.8 µM]. Further, the activity change, negative = inhibition in experiment [4] was -10.7% [at 30.8 µM].
Regarding `Cc1ccc(CNC(=O)c2c[nH]n3c(=O)c(Cc4ccc(Cl)cc4)c(C)nc23)cc1`, the Potency result in experiment [1], in experiment [2], in experiment [3], in experiment [4] and in experiment [5] was “inactive” each time.
For `COc1cccc(C(NC(C)=O)c2ccc3cccnc3c2O)c1` (stereo not drawn), the Potency result in experiment [1], in experiment [2], in experiment [4] and in experiment [5] was “inactive” each time. The Potency in experiment [3] is 19 µM (active).
Turning to `COCCCn1c(=O)/c(=C\c2ccccc2OC(C)C)s/c1=C(/C#N)C(=O)Nc1ccc(C(=O)O)cc1`, the Potency entry in experiment [1] and in experiment [3] was “inactive” each time. Moreover, the activation in experiment [2] was 8.99% [at 17.1 µM, percent relative to cAMP agonist control]. Besides, in experiment [4], the activity change, negative = inhibition was 38.7% [at 30.8 µM].
`Cc1ccc(C(=O)c2cn(Cc3cccc(C)c3)c3nc(C)ccc3c2=O)cc1`: the Potency result in experiment [1], in experiment [2], in experiment [3] and in experiment [4] was “inactive” in each case.
As to `CCc1nc2c(OCCC3CCCCC3)cccn2c1N(C)C(=O)c1ccc(C)cc1`, the Potency result in experiment [1], in experiment [2], in experiment [3] and in experiment [4] was “inactive” each time.
As to `CCc1c(O)cc(=O)n(-c2ccccc2)c1-c1ccccc1`, the Potency entry in experiment [1], in experiment [2], in experiment [4] and in experiment [5] was “inactive” throughout. For the same compound, the Potency in experiment [3] was 84.9 µM (active).
As for `CS(=O)(=O)c1ccc(C(=O)NCCN2C(=O)S/C(=C\c3cccnc3)C2=O)cc1[N+](=O)[O-]`, the Potency result in experiment [1] and in experiment [3] was “inactive” in each case. For the same compound, in experiment [2], the activation is 1.36% [at 17.1 µM, percent relative to cAMP agonist control]. In addition, the activity change, negative = inhibition in experiment [4] was -27.7% [at 30.8 µM].
